In PubChem BioAssay AID1273 (Columbia University Molecular Screening Center, 2008):
Out of some 130,000 compounds screened, about 1,200 (0.92%) were called active.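 The calls were made as follows: active = inhibition above the mean plus 3 SD, with well images judged a real hit on visual review (cut at about 60% in these data, passing the limit was not always enough); inconclusive = inhibition over the cutoff but images rejected on review; inactive = inhibition not above the cutoff.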 Only a selection was taken, and actives are over-represented in it overall.

Test: inhibitors of insulin promoter-driven GFP, primary screen, imaging, TRM-6 cells (human fetal islet line), eGFP reporter, cell count (AID 1273;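 as to normalized cell count: cells exposed to compound for 48 h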)
Settings: at 2 µM, reporter expression induced with tamoxifen; inhibition: stronger effect = higher value; normalized cell count: measured here: cell count, toxicity

Structure (SMILES) | inhibition | normalized cell count [%]
O=C(c1ccccc1)N1CCN(c2ccc([N+](=O)[O-])c(NCc3ccco3)c2)CC1 | -9.68% (inactive) | 122
CCOC12CC(C)(C)CC(C)(CC3=C1C(=O)CC(C)(C)C3)C2 (stereo unspecified) | 73.7% (active) | 4.89
Cc1c(Br)ccc(NC(=O)COc2ccccc2C(N)=O)c1C | -5.26% (inactive) | 50.7
O=C(CCN1C(=O)c2ccccc2C1=O)NCCCn1ccnc1 | -16.7% (inactive) | 84.2
O=[N+]([O-])c1ccccc1NCc1ccccc1Cl | 33.3% (inactive) | 123
Cc1nnsc1C(=O)N/N=C/c1cccc(C(F)(F)F)c1 | -86.7% (inactive) | 39.6
CCSc1sc(CC)cc1C=O | 57.1% (inactive) | 96.8
COc1ccc([N+](=O)[O-])cc1NC(=O)COC(=O)/C=C/c1ccco1 | -14.3% (inactive) | 128
CN(CC(=O)Nc1cccc2c1CCCC2)S(=O)(=O)c1ccc(Cl)cc1 | 38.5% (inactive) | 112
CCSC1=NCCN1S(=O)(=O)c1ccc(F)cc1 | 7.69% (inactive) | 130
CCCCOC(=O)Nc1nccs1 | 93.8% (active) | 53.2
Cn1c(=O)n(CCc2ccccc2)c(=O)c2c1nc1n2CCCN1c1ccccc1 | -196% (inactive) | 86.5
Cc1nn(-c2ccccc2)c(Cl)c1/C=C/C(=O)c1ccc(O)cc1 | -70.4% (inactive) | 111
CC(=O)c1cnc(SCC(=O)O)nc1C | 26.7% (inactive) | 105
CCOC(=O)C1(Cc2cccc(OC)c2)CCN(C(C)CC(C)(C)O)CC1 (stereo unspecified) | -275% (inactive) | 102
CN(C)CCNC(=O)C(C(=O)c1ccccc1)n1ccccc1=O (stereo unspecified) | 86.7% (active) | 49.3
COC(=O)NNC1=CC(=O)CC(C)(C)C1 | -26.7% (inactive) | 74.6
O=CN1CCN(C2CC(=O)N(c3ccc4c(c3)OCO4)C2=O)CC1 (stereo unspecified) | 20.9% (inactive) | 129
O=C(CC1C(=O)NCCN1Cc1ccc(-c2ccccc2)cc1)NCc1ccncc1 (stereo unspecified) | 0% (inactive) | 65.4
C=C(C)Cn1c(C)cc(C)c(S(=O)(=O)c2ccccc2C)c1=O | 78.4% (active) | 40.9
Fc1ccccc1/C=C1\CCCC2=C1Nc1ncnn1C2c1ccccc1F (stereo unspecified) | 86.1% (active) | 102
Cn1c(N)c(C(=O)COC(=O)c2cnc(Cl)c(Cl)c2)c(=O)n(C)c1=O | -42.9% (inactive) | 106

Structure (SMILES) | inhibition | normalized cell count [%]
CN(C)CCNC(CC(=O)Nc1ccc(Cl)c(Cl)c1)C(=O)O (stereo unspecified) | 44.2% (inactive) | 104
COc1ccc(N2CCN(C3CC(=O)N(c4ccc5c(c4)OCCO5)C3=O)CC2)cc1 (stereo unspecified) | 91.7% (active) | 78.3
COc1ccc(OC)c(Cc2nnc(CCC(=O)NC3CCCC3)o2)c1 | 11.1% (inactive) | 95.3
O=C(Nc1ccc(F)cc1)N1CCCC(c2nc3c(nnn3Cc3ccccc3Cl)c(=O)[nH]2)C1 (stereo unspecified) | -42.9% (inactive) | 122
CC(=O)c1cccc(NC(=O)N2CCCC2C(=O)NCCc2ccccc2)c1 (stereo unspecified) | 82.1% (active) | 27.6
CN(CC(=O)NCCc1ccccn1)S(=O)(=O)c1ccc(Cl)cc1 | -33.3% (inactive) | 83.8
Cc1ccc(C(=O)Cn2cccn2)cc1 | -62.5% (inactive) | 90.7
Cc1nc2scc(-c3cccs3)c2c(=O)n1N | 9.8% (inactive) | 105
Cc1cc([N+](=O)[O-])ccc1NC(=O)c1ccc(NC(=O)C(C)C)cc1 | 30% (inactive) | 120
C#CCOCCOCCOCCNc1nc(N2CCN(C(=O)[C@H](C(C)C)n3cc(CCO)nn3)CC2)nc(N2CCN(C(=O)[C@H]([C@@H](C)CC)n3cc(CCCN=C(N)N)nn3)CC2)n1 | 70% (active) | 95.3
C=C(Br)Cn1c(CCCC)nc2ccccc21 | 85.7% (active) | 72.7
Cc1ccccc1NC(=O)Cc1nnc(SCC(=O)N2CCN(c3ccccc3)CC2)n1C | 18.2% (inactive) | 112
Cc1cc(C#N)c(SCC(N)=O)nc1-c1ccc(F)cc1 | 14.3% (inactive) | 121
CCOC(=O)C1(Cc2ccc(Cl)cc2)CCN(C(=O)C2=NNC(=O)CC2)CC1 | -46.1% (inactive) | 93.7
CCOC(=O)c1sc(NC(=O)CSc2nc(O)c(Cc3ccccc3)c(=O)[nH]2)nc1C | -50% (inactive) | 56.7
CCCCc1nnc(NC(=O)CSc2nc(N)cc(=O)[nH]2)s1 | 12.5% (inactive) | 93.7
O=C(NCC1CCCO1)C(C(=O)c1ccccc1)n1cc(Cl)ccc1=O (stereo unspecified) | -40% (inactive) | 104
COCn1c(COc2ccccc2)nc2ccccc21 | 30% (inactive) | 132
CN(C)C=NC(=O)c1cccn1-c1ncc(C(F)(F)F)cc1Cl | 31.2% (inactive) | 84.7
Cc1ccc(OC(=O)CCC(=O)Nc2ccc(Br)cc2)cc1 | -66.7% (inactive) | 102
CC1(C)CC(=O)c2cnc3nc4ccccc4n3c2C1 | 76.2% (active) | 56.3
